Laboratory results taken from the supplement of paper PMC11417369.
Over roughly 25,000 sequences, “ln(normalized median fluorescence intensity)” has its median near 6.7; the highest 2% begin near 10. The sample holds the highest values, similar sequences and a random draw of the others, so the mix is not that of the screen.

Each sequence was assayed on PfHDP1 homeodomain (GST-tagged) (assay: gcPBM binding intensity (ln(normalized median fluorescence intensity)); higher = stronger DNA binding).
Method in brief: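 The highest Masliner-normalised natural-log median intensity across replicate spots of either probe orientation is reported as binding intensity. GST-tagged P. falciparum DNA-binding domains expressed in E. coli were applied for 1 h to an Agilent 4 × 180k array of primer-extended double-stranded 36-bp intergenic genomic probes plus negative controls, and bound protein was detected with Alexa488 anti-GST antibody and scanned at 488 nm.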

Sequence	gcPBM binding intensity (ln)
TTACAATAAATTATAGTGCAATATTTTATTTAATAT	10.6
TATGGTTTTAAAAAATGTACGCAAGTGCGTTAATTT [XGTACX_site3945]	7.62
ATACTATAATATAAAACACACATATGTACCTTCTAA [CACACA_site7323]	6.67
CCATATCTTTTTTGCACACACTACAATAAAACAAAA [CACACA_site4995]	10.6
AAAAAATATATTTGCACACTCAAAAAAAAAAAAAAA [CACACA_site859]	10.3
CATTAACAAATAAATGCACACATATATATAAATAAT [CACACA_site7892]	9.2
ATGCATCATTTATTTGCACACCTATTATATACTTTT [CACACA_site2097]	10.1
TATATATAATTTTATACATGCACATATTATATATAT [TGCATGCA_site1036]	8.4
ATGTCAAATTTTTGTGCACACATATATAGTTATTAT [CACACA_site2242]	11.4
ATTTTAAAAAGGATAGTGCAAATGTTAAAATAGGAC	9.91
TACATATTGCACAAATAAAAAAGAACAAAAAAAAAA [CACACA_negctrl_site1200]	10.9
AATAATAAAAAAAGTGCACACACATAATATATATAT [CACACA_site9100]	8.79
ATTATTACATATAATGCATGTGCATATATTTTTATA [TGCATGCA_site701]	11
TTATTATTCATATATTCACACATTAAAATTTTTCAA [CACACA_site4243]	6.62
TTAGTATATACATTTGCACACATTATTTTTTAACAT [CACACA_site2618]	10.5
TTGTGTTATCCTTTTTTAGATCAACTATTTTTATTC [CACACA_negctrl_site145]	6.32
ATATATATTTATATATATATATATATATATATGTAT [GTGCAC_negctrl_site220]	7.92
TTAGTAAATACATTTGCACACATTATTTTTTAACAT [CACACA_site5448]	10.7
ATATAAAGGTTTATTAGTACACATTAGAATACTTTT [XGTACX_site4492]	6.22
TTTATTTTTAACAGTGCACACATAACTTAATTATAT [CACACA_site8681]	9.52
TGTTTGTAATTATGTATGCACTTTTTTGTATGTGTG [GTGCAC_site9668]	7.52
TATAAAAATGTGTATGTACACACTTTATTTTTAATA [CACACA_site2532]	6.38
CATTATGTTGTAAATGCACACATACATATACACAGT [CACACA_site8990]	9.81

Sequence	gcPBM binding intensity (ln)
TTCATATAATTATATACATGCATAAATTCTAAGTAA [TGCATGCA_site622]	6.78
TATATATATATAATAGTGCATAAATAAATATATAAA	9
TATGTTTTTACATATTGTACATATTCTTGTAATACG [XGTACX_site1179]	6.29
TAATAATATATTTGTAGTACACAATTTTTTATAACT [XGTACX_site3951]	6.34
CTTTTTTTTTGATGTTGTACATATATATTATATAAT [XGTACX_site1321]	6.9
TTTTAAAAAAATATAATACACACCAAAAATATGCAC [CACACA_site2131]	7.15
GATGTTCATCACTACACACACAAAGAAATATAAATA [CACACA_site7294]	6.57
AAGATTAAACATTGCACACAAAAACATATTTTCTAT [CACACA_site530]	9.7
TATTTTTTCCTTTGTTTTTTAAACTATCTTAACTAA [XGTACX_negctrl_site519]	6.37
TATTACACATATTATGTGCACATATATAATCAATAT	10.9
AAATAAAATCATAATGTGCGCATATAAATTTGTAGG [GTGCAC_site9662]	8.1
TTTTTTTTCTATGTGGTGCACATTATTTTTTTTTTT	9.27
TATATATATATAACAACACACACAGATCATAAAACT [CACACA_site8670]	8.9
TTTTCAATATATATTTGTACTTTATTTTATGATATT [GTGCAC_negctrl_site732]	6.71
TCTTTTCTTTTGTGTGTGCACATATAAGCATGAAAC [GTGCAC_site9910]	10.4
TCAAAAGAATAATTGGTGCAAATTATATAATATAAT [GTGCAC_site9804]	10.5
AAAATATTTATTACTTCACACATTATTGTATTTATA [CACACA_site5082]	6.5
AATATTTTATTTTGGGTGCAAAAGAATATTATTTCA	9.49
TAATTACCATATGGTACACACATATATATATGTATA [CACACA_site3487]	7.02
ATATATATATTAATTACACACAAAAAAAAAAAAAAA [CACACA_site1165]	7.49
ATATACACATATACATGTACAAATATATATACACAT [XGTACX_site2986]	6.9
ACATAAAATAAATATACACACATATGTATATATCAT [CACACA_site7424]	6.52
TTCTTAAGGAACGAACGTACAGAATAAAAAGTAAAA [XGTACX_site4294]	6.61

Sequence	gcPBM binding intensity (ln)
TTTTGTACAAAAATAATGCACACTATATCAAGTTTT [CACACA_site3595]	10.4
CACTTCATAAAAATTGCACACATATAATAATGTACA [CACACA_site8692]	10.1
AATACTAAAAAGTGTACACATACATAAAAAATTGCA [CACACA_site5620]	7.24
TTGCAAATATATGGTTGTACTCAAAAAAAAAAAAAA [XGTACX_site6975]	6.47
AAAATATAATATAATGCACACATAAAAAAAAAATCA [CACACA_site7922]	10.2
TTATATATTTATAAATGTACGTATAAGAATTTAATT [XGTACX_site8541]	6.68
CATATGTATATGACTACACACAAGGGTGTACCTATA [CACACA_site6670]	6.34
AACATAAATTACTTTTTACACACTAATATAAAATAC [CACACA_site8297]	6.54
AGCTAAAATATTTTTGCACACGATTTTTTTTTTTTT [CACACA_site1140]	9.82
ATGTAGAAGTAATGCACACATATGTATTTATATATA [CACACA_site5391]	10.9
AATATTATTTATATTTGTACACAGTAATATAAAATA [XGTACX_site4884]	6.25
AAACGTGCGTATATGTGTACGCATATATATATATAT [XGTACX_site5252]	9.26
GATTTATACAAATATGTACACACTAATTATATATTA [CACACA_site8045]	6.9
TATAACCGAATGTGTACACAAAATAATGTTATATAT [CACACA_site5627]	7.77
ATTTATAAAATTAATGCACACATCAGCATTTATAAA [CACACA_site1025]	10.6
TATAAAAATATATGCACACAAATAAAAAATTATATA [CACACA_site3629]	9.87
AAAATATAATATAATGCACACATAAAAAAAAAAAAA [CACACA_site7989]	9.84
TATATATTAAACTTTGCACACATAATTTAACTACAA [CACACA_site3440]	10.7
TTTTATTTCTTTGCACCATTTTAAATACAAACAAAT [CACACA_negctrl_site1553]	11
TAATAAAAAAAGTGCACACACATAATATTTATATAT [CACACA_site7548]	8.75
AAAATATAAATATATTGTACTGTTATATAATAAAAT [XGTACX_site2132]	6.41
ATTAAATGCACATATACACACACCCAATTTTAAGTT [CACACA_site3049]	11.3
GTAGTGGTTGAATATACACACATATATATATATATA [CACACA_site2651]	9.39
